Assay outcomes deposited in PubChem BioAssay by National Center for Advancing Translational Sciences (NCATS).
Sampled rows, rich in hits. Any-hit rate of the full collection: about 0.99%.
AMA1 RON2 block: qHTS for Inhibitors of AMA1-RON; Towards Development of Antimalarial Drug Lead: Primary Screen; AlphaScreen AMA1-biotinylated RON2 peptide binding; Potency, µM (series often up to 58.2 µM), most hits filed as inhibitors; 0.2% of 360,000 active; further: nearly all actives have a fitted effect of over 45% in size
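AMA1 (3D7) with his tag at 25 nM final met compounds first, then biotinylated RON2 peptide at 25 nM; detection used donor plus acceptor beads, 10 µg/mL apiece, read by AlphaScreen after 30 min at room temperature.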
SARS PLpro yeast-1: qHTS of Yeast-based Assay for SARS-CoV PLP; S. cerevisiae expressing SARS-CoV PLpro, growth rescue; Potency, µM (titrated, usually from 32.9 µM), hits mostly activators; 0.19% of 330,000 active; AID 485353, 2010; calls by dose curve; further: nearly all actives have a fitted effect of over 55% in size
AmpC inh no detg: qHTS Inhibitors of AmpC Beta-Lactamase (assay without detergent). P00811. AmpC nitrocefin hydrolysis, absorbance 480 nm, 0.0001% Triton. Potency, µM (doses to about 57.1 µM), most hits filed as inhibitors. 0.52% of 330,000 active; further: nearly all actives have a fitted effect of over 20% in size
Target sequence (P00811 whole entry, looked up): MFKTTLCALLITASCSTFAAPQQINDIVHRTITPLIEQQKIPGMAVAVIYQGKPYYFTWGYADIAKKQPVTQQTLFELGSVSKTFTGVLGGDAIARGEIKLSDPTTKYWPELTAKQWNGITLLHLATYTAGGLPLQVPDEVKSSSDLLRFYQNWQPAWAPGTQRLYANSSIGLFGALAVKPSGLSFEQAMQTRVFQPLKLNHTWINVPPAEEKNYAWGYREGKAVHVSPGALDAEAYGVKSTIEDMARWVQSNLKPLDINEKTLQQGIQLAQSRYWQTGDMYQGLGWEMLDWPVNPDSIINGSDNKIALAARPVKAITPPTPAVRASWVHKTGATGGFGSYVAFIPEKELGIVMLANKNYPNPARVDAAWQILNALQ
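AmpC (5.3 nM in the dispensed reagent) in 20 mM phosphate pH 7.0 with 0.01% (detergent screen) or 0.0001% Triton X-100 was preincubated with compounds for 15 min at room temperature. Nitrocefin was then added from an 800 uM solution, and hydrolysis was followed at 480 nm.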
NS1 inh: qHTS Assay for Inhibitors of Influenza NS1 Protein Function; Potency, µM (doses to about 46.1 µM); 0.4% of 270,000 active; AID 2326, 2010; calls by dose curve; further: actives are rising curves; nearly all actives have a fitted effect of over 50% in size
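S. cerevisiae expressing influenza A NS1, grown in glucose, washed, then diluted 1:100 into pH 6.0 -URA galactose medium with 23 nl compound. Growth recovery read as OD600; NS1-free strain serves as control.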
AmpC inh detg: qHTS Inhibitors of AmpC Beta-Lactamase (assay with detergent); P00811; AmpC hydrolysis of nitrocefin, absorbance 480 nm, 0.01% Triton; Potency, µM (titrated, usually from 114 µM), actives largely listed as inhibitors; 0.041% of 370,000 active; AID 485294, 2010; further: nearly all actives have a fitted effect of over 25% in size
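20 mM phosphate pH 7.0 + 0.01% (detergent screen) or 0.0001% Triton X-100; 5.3 nM AmpC reagent; cpd preinc 15 min RT; nitrocefin (800 uM stock) to start; A480 q20 s × 4 min; Activity was normalised to no-enzyme and no-compound control wells.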
SARS PLpro yeast-2: qHTS of Yeast-based Assay for SARS-CoV PLP: Hit Validation; calls only; shares compounds with SARS PLpro yeast-1; 19% of 1,000 active; AID 652038, 2013; yeast expressing SARS-CoV PLpro, growth phenotype rescue; call rule not given here
Hits are given with their value; n = inactive; u = inconclusive; x = not tested or not shown; + = active, no number; [ ] = another dose, or the depositor's remark. Unless noted, the call rests on the fitted dose curve; in most records, active means well fitted curve in the direction sought with a large enough effect; inconclusive means small, poorly fitted or top-dose-only effect, or another doubt; inactive means no such curve, though single readings can be large; an effect the other way counts as inactive or inconclusive.

SMILES	AMA1 RON2 block	SARS PLpro yeast-1	AmpC inh no detg	NS1 inh	AmpC inh detg	SARS PLpro yeast-2
CCn1cc2nc(SCc3cc(C)ccc3C)n(Cc3ccc(C)cc3)c(=O)c2n1	x	x	x	x	n	x
O=C(Nc1nc2ccccc2n1CCN1CCOCC1)c1cn(-c2ccccc2)nc1-c1ccccc1	n	u	n	n	u	u
O=S(=O)(Cc1cnc(Cl)s1)c1ccccc1	n	12.6µM	n	n	n	n
O=C(Nc1ccc(Oc2cccnc2)cc1)C1CCN(Cc2cccc(Cl)c2)CC1	n	n	n	n	n	x
Cc1cccc(NC(=S)NC2CCCC2)c1	n[2.32 µM]	u	n	n	n	+
CC/C(CC(c1ccccc1)c1c(O)c2ccccc2oc1=O)=N\NC(N)=S (stereo not given)	n	12.6µM	n	n	u	n
Nc1ccc2oc(-c3ccccc3Cl)nc2c1	n	14µM	n	u	n	n
CCN(CC)c1ccc(/C=N/NC(=O)c2c(Cl)cnn2C)c(O)c1	n	u	n	n	n	n
COc1cc2ccccc2cc1C(=O)Nc1ccc2oc(-c3cccc(C)c3)nc2c1	x	x	x	x	n	x
O=C(N/N=C/c1sc2ccccc2c1O)c1ccccc1	n	3.98µM	n	n	n	n
Cc1ccc(S(=O)(=O)c2cc3ccccc3oc2=Nc2ccc3c(c2)OCO3)cc1	n	n	n	n	n	x
COc1cccc(CNC(=O)c2ccc(CS(=O)(=O)Cc3ccc(C)cc3)o2)c1	n	n	n	x	n	x
CCc1sc(N)nc1-c1ccccc1	n	u	n	n	u	n
O=C(COc1ccccc1F)Nc1nnc(SCc2cc(=O)n3ccccc3n2)s1	x	x	x	x	n	x
Cc1ccc(C(=O)CNc2ccc(C)c(Cl)c2)cc1	n	u	n	n	n	u
O=C(CSC1=Nc2ccccc2N=C(c2ccc(F)cc2)C1)NCc1ccccc1	x	x	x	x	n	x
O=C(O)c1cccc(-n2cccc2/C=C2/NC(=O)N(c3cccc(Cl)c3)C2=O)c1	n	n	n	n	n	x
Cc1cccc2c(=O)cc(CSc3ccccc3NC(=O)c3cccc(F)c3)[nH]c12	x	x	x	x	n	x
CCc1ccccc1NC(=O)CN1C(=O)COc2ccc(S(=O)(=O)Nc3ccccc3)cc21	x	x	x	x	n	x
COc1ccccc1NCC(=O)N/N=C/C=C/c1ccccc1	n	u	n	u	n	n
O=C(CCS(=O)(=O)c1cc(Br)cc2c1N(C(=O)C1CC1)CC2)N1CCN(c2cccc(C(F)(F)F)c2)CC1	x	x	x	x	n	x
CCOC(=O)CC(NC(=O)c1ccco1)c1ccc(OC)cc1 (stereo not given)	n	u	n	n	n	n
Cc1cccc(/C=N/n2c(-c3ccncc3)n[nH]c2=S)c1	n	n	n	n	n	x
O=C(O)COc1ccccc1C(Nc1ccccn1)c1cc(Cl)c2cccnc2c1O (stereo not given)	n	5µM	n	n	n	n
COc1ccc(NCC(=O)N/N=C/C=C\c2ccccc2)cc1	n	n	n	n	n	x
SMILES	AMA1 RON2 block	SARS PLpro yeast-1	AmpC inh no detg	NS1 inh	AmpC inh detg	SARS PLpro yeast-2
Cc1sc2nc(COC(=O)c3ccc(Cl)c(N)c3)[nH]c(=O)c2c1C	n	n	n	n	n	x
O=C(N/N=C/c1c(O)n(CCC2=CCCCC2)c(=O)[nH]c1=O)c1ccccc1	n	10µM	n	n	n	n
Cc1cc(C(=O)N/N=C/c2ccc([N+](=O)[O-])s2)c2ccccc2n1	n	n	n	n	n	x
O=C(CN1C(=O)C2C3C=CC(C3)C2C1=O)NCc1ccccc1 (stereo not given)	n	u	n	n	n	n
CCCc1cc(=O)[nH]c(SCc2cc(=O)oc3cc(C)c(C(C)C)cc23)n1	n	n	n	n	n	x
O=C(CCn1cnc(-c2ccccc2)c1-c1ccccc1)N/N=C/c1ccc(O)cc1	n	n	n	n	n	x
Cc1nnc(SCC(=O)OC2CC(C)CCC2C(C)C)[nH]c1=O (stereo not given)	n	n	n	n	n	x
O[C@@H](c1cc(-c2ccccc2)nc2c1ccc1ccccc12)C1CCCCN1 (stereo not given in full)	x	x	x	n	x	x
COc1ccc(NC(=O)CSc2ccc(-c3ccccn3)nn2)cc1OC	n	10µM	n	n	n	n
C[C@]12CC[C@@H]3c4ccc(O)cc4CC[C@H]3[C@@H]1C[C@@H](O)[C@@H]2O[C@@H]1O[C@H](C(=O)O)[C@@H](O)[C@H](O)[C@H]1O	n	u	n	n	n	n
COc1cccc(CNC(=O)c2ccc(CS(=O)(=O)Cc3ccccc3C)o2)c1	n	u	n	n	n	n
CCN(CC)S(=O)(=O)c1ccc(N/N=C/c2ccc(O)cc2O)nc1	n	5µM	n	n	n	n
Cc1cc(C(=O)N/N=C/c2cc([N+](=O)[O-])ccc2O)c2ccccc2n1	u	3.2µM	n	n	n	n
CCOC(=O)N1CCc2c(sc3c2c(=O)n(CCc2ccccc2)c(=O)n3Cc2ccc(F)cc2)C1	x	x	x	x	n	x
COc1ccc(C(NC(C)=O)c2ccc3cccnc3c2O)c(OC)c1 (stereo not given)	n	2.2µM	n	n	n	+
O=C1/C(=C/c2cccs2)N=C(c2cccs2)N1Nc1ccccc1	n	u	n	n	n	n
COc1ccc(-n2c(Cc3ccccc3)nnc2SCc2nc(-c3cccs3)no2)cc1	x	x	x	x	n	x
O=C(COc1nsnc1N1CCOCC1)N/N=C/c1ccccc1O	n	u	n	n	n	n
S=c1[nH]nc(-c2ccncc2)n1/N=C/c1ccccc1	n	u	n	n	n	n
COc1cccc(Nc2nc(-c3ccccc3O)nc3ccccc23)c1	n	n	n	n	n	x
COc1ccc(NC(=O)CSc2nc(O)cc(=O)n2-c2ccccc2OC)cc1	n	n	n	u	u	x
C[C@H]1[C@@H](Cc2cc(Cl)cc(Cl)c2)N(c2ccccc2)c2ccccc2CN1Cc1ccccc1	n	x	x	x	x	x
CC(=Nc1ccccc1)C1=C(O)COC1=O	n	u	n	n	u	n
O=C(N/N=C/c1cc2ccccc2nc1Cl)/C(=C/c1cccs1)NC(=O)c1ccccc1	n	u	n	n	n	n
Cc1c(C(=O)Oc2ccc(F)cc2)sc2ncn(Cc3cccc(F)c3)c(=O)c12	n	u	n	n	n	n
SMILES	AMA1 RON2 block	SARS PLpro yeast-1	AmpC inh no detg	NS1 inh	AmpC inh detg	SARS PLpro yeast-2
CCOC(=O)CSc1nc2c(sc(=S)n2Cc2ccco2)c(=O)n1-c1ccccc1	n	u	n	u	n	n
COc1ccc(C(CC(=O)O)NC(=O)c2ccco2)cc1 (stereo not given)	n	n	n	n	n	x
CCN(CC)c1ccc(/C=N/NC(=O)CCC(=O)NCc2ccccc2)c(O)c1	n	4µM	n	n	n	n
CC(=O)c1cccc(CN2CCC(C(=O)Nc3ccc(Oc4cccnc4)cc3)CC2)c1	n	u	n	n	n	n
Cc1ccc2c(c1)-c1nc3ccccc3cc1C2=NC1CCCCC1	n	u	n	n	n	n
NS(=O)(=O)c1ccc(NCCCn2ccnc2)c([N+](=O)[O-])c1	n	n	n	n	n	x
O=C(C1=C(O)C(=O)N(CCCN2CCOCC2)C1c1ccncc1)c1cc2ccccc2o1 (stereo not given)	x	12.6µM	n	n	u	+
